# The campaign covered roughly 1,600 compounds. About 25 (2%) were called active. Inconclusive results (about 7%) are left out. The call rests on the fitted dose curve; in most records, active means well fitted inhibition curve with a large enough effect; inconclusive means small, poorly fitted or top-dose-only effect, or effect the other way; inactive means no such curve, though single readings can be large or run the other way. Many of the other results were omitted from the sample, so actives are more common in it than they were.
# Target: Runt-related transcription factor 1 (Homo sapiens) + Core-binding factor subunit beta (Homo sapiens) (UniProt Q01196+Q13951)
# Sequence (Q01196 whole entry, looked up): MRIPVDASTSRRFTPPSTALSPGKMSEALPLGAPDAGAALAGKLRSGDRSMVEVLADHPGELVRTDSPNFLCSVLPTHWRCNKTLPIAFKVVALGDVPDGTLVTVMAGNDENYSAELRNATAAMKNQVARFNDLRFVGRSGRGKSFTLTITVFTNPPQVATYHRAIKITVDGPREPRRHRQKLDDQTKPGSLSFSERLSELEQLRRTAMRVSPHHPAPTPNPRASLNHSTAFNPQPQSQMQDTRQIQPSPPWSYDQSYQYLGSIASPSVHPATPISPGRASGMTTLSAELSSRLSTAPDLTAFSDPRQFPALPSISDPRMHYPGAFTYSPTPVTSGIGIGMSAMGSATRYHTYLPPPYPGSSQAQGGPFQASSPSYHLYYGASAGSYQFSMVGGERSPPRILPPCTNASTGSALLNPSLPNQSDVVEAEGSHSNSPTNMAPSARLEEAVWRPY
# Sequence (Q13951 whole entry, looked up): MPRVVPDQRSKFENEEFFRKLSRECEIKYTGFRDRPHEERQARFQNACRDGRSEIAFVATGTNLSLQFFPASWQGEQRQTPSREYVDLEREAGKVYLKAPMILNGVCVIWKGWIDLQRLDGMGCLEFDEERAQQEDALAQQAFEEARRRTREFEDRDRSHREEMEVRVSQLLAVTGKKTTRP
# Test: qHTS Assay for Compounds Blocking the Interaction Between CBF-beta and RUNX1 for the Treatment of Acute Myeloid Leukemia: Hit Validation with Orthogonal Assay
# Conditions: CBFbeta-RUNX1 binding orthogonal assay, biochemical; series mostly up to 41 µM; activity change, negative = inhibition: at the top concentration
# Excerpt: NIH Chemical Genomics Center [NCGC]
# NIH Molecular Libraries Probe Production centers Network [MLPCN]
# Assay Submitter (PI): Paul Liu
# Core Binding Factor (CBF) abnormalities are associated with 20-25% of all acute myeloid leukemias (AML), of which 5-10% are further sub classified as acute myelomonocytic leukemia with eosinophilia, also known as M4Eo in the FAB classification scheme. This subtype of leukemia is usually associated with chromosome 16 inversion (p13:q22). Chromosome 16 inversion results in formation of the fusion oncogene CBFB-MYH11, which encodes the fusion protein CBF-beta-SMMHC.
# It has been hypothesized that the interference of CBF-beta and RUNX1 binding could have therapeutic implications for patients with CBF mediated leukemias. We developed a CBF-beta and RUNX1 binding assay in AlphaScreenTM format and optimized it for high throughput screening to search for inhibitors. The goal of this project is to screen MLPCN's compound collection (MLSMR) for identifying the inhibitors of the interaction between CBF-beta and RUNX1 proteins as research probes. If these probes work well in the animal models, the ultimate goal of this project is to development a new drug treatment for this disease.
# This assay can not be used to assess how apparent inhibitors interfere with protein binding, and whether inhibitors specifically bind to either protein. Disruption of this protein-protein interaction, through any mechanism, is the intended target activity.
# The present data set was run to confirm the activity of hits from the primary screen using an orthogonal assay technology for measuring protein-protein interaction disruption.
# A TR-FRET (time resolved fluorescence resonance energy transfer) assay was performed using the same assay buffer, protein concentrations and incubation times as described previously in the AlphaScreen assay, except that terbium (Tb+) labeled anti-his-antibody and XL665 linked streptavidin were used to capture the binding signal. The Tb+ labeled anti-his-antibody captures His(6)-CBF and XL665 linked streptavidin binds to biotin-RUNX1. The binding of RUNX1 to CBFbrings Tb+ and XL665 to proximity resulting in a TR-FRET signal. Briefly, in a white 384-well plate, 10 µl/well of mixture of biotin-RUNX1 and His(6)-CBFwere incubated with 10 µl/well buffer (positive control) or 10 µl/well compounds (negative control) for 20 min followed by an addition of 10 µl/well of Tb+ labeled anti-his(6)-antibody and XL665 linked streptavidin. After 90 min of incubation in the dark, the assay plate was measured in the Envision plate reader using TR-FRET detection mode. For the 1536-well plate format, 3 µl/well mixture of biotin-RUNX1 and His(6)-CBF (30 nM per protein) was incubated with 23 nl/well compound (dissolved in 100% DMSO) or the equivalent DMSO concentration (positive control) for 30 min followed by the addition of 1 µl/well of 0.44 ng Tb+ labeled anti-his(6)-antibody and 5 nM streptavodin-XL665. After 90 min of incubation, the assay plate was measured in the Envision plate reader.
# The TR-FRET assay for detecting interaction between HIV-I Tat and […] was similarly performed with the recombinant full-length HIV-I Tat CLADE B and HIV-I Tat Biotin conjugated proteins supplied by Diatheva (Fano, Italy). Briefly, the His-CBF and Biotin-RUNX1 complex at a working concentration of 83.3 nM per protein were pre-incubated in assay buffer for 10 minutes on ice. Then HIV-I Tat or unlabeled CBF were added to reach final concentrations (Supplementary Figure 4b) and incubated for 5 minutes. Finally anti-His antibody and streptavidin-XL665 at a final concentration of 2.2 ng and 5 nM, respectively, were added to the plate, which was incubated for 1 hr prior to reading on the PerkinElmer Envision plate reader.
# Keywords: MLSMR, MLPCN, NIH Roadmap, qHTS, NCGC, Core binding factor, CBF, CBF-beta, Acute myeloid leukemia
# On the % scale 0 is the no-effect control and ±100 the full control effect; potency means the concentration at half of the fitted maximal effect.
SMILES,"activity change, negative = inhibition",Potency
O=C(NNC(=S)Nc1ccccc1C(F)(F)F)C1CC1,1.1% (inactive),
O=[N+]([O-])c1cc(Cl)cc(/C=N/NC(=S)Nc2ccc(S(=O)(=O)N3CCOCC3)cc2)c1O,36.7% (inactive),
Nc1nc(NCc2ccco2)nc(NCCO)c1[N+](=O)[O-],6.69% (inactive),
CN(C)c1cc(-c2ccc([N+](=O)[O-])cc2)oc(=O)c1Cl,7.12% (inactive),
CCCNC(=S)Nc1ccccc1,1.82% (inactive),
CCC12CCCN3CCc4c(n(c5ccccc45)C(O)(C(=O)OC)C1)C32 (stereo not drawn),36% (inactive),
COc1cccc2c1NC(C(=O)O)C1CC=CC21 (stereo not drawn),,7.94 µM (active)
COc1ccccc1C1CCN(C(=O)c2cccs2)CC1,1.7% (inactive),
CCN(CC)c1ncc(C#N)c(N)n1,-7.89% (inactive),
Cc1ccc2c(c1C)NC(C(=O)O)C1CC=CC21 (stereo not drawn),,7.08 µM (active)
Cc1cc(NC(=O)CSc2nc3ccccc3[nH]2)n(-c2ccccc2)n1,1.11% (inactive),
Cc1onc(-c2c(Cl)cccc2Cl)c1C(=O)c1ccc(F)cc1,-0.245% (inactive),
CC1CC(C)(C)NC(=S)O1 (stereo not drawn),-6.64% (inactive),
O=C(O)C1=CC(=C(c2ccc(O)c(C(=O)O)c2)c2ccc(O)c(C(=O)O)c2)C=CC1=O,,7.94 µM (active)
O=C(/C=C/c1cn(CC(O)CN2CCOCC2)c2ccccc12)c1cccs1 (stereo not drawn),4.2% (inactive),
CCCSc1nnc(NC(=O)Nc2ccc(C)cc2)s1,-0.563% (inactive),
COc1cc(OC)c(OC)cc1/C=N/NC(=O)CCc1c(C)n[nH]c1C,18.8% (inactive),
CCOC(=O)C1=C(C)N(CC(C)C)C(=O)/C1=C\c1cccs1,14.3% (inactive),
Cc1ccc(Cl)cc1NC(=S)NN,-11.4% (inactive),
COc1cccc(N/C(=N/C(=S)Nc2ccc(C)cc2C)Nc2nc(C)cc(C)n2)c1,-7.98% (inactive),
O=C(O)C1CCc2sc3[nH]c(=S)n(-c4ccccc4)c(=O)c3c21 (stereo not drawn),12.3% (inactive),
Cc1cc(C)c(OCC(=O)N(Cc2ccc(N(C)C)cc2)C2CCS(=O)(=O)C2)c(C)c1 (stereo not drawn),1.38% (inactive),
Cc1nc2ccc(NC(=S)N3CCOCC3)cc2nc1C,,12.6 µM (active)
c1ccc(-c2ccc(C3=Nn4c(nnc4-c4cccs4)SC3)cc2)cc1,2.54% (inactive),
Cc1ccc(NC(=S)Nc2ccccn2)cc1C,17.3% (inactive),

SMILES,"activity change, negative = inhibition",Potency
Cc1cccc(NC(=S)N(CCN(C)C)C(C)c2ccccn2)c1 (stereo not drawn),3.34% [at 22.1 µM] (inactive),
O=C(O)CC(CCc1ccccc1)OC1OC(CO)C(O)C(O)C1O (stereo not drawn),-29.1% (inactive),
COc1cc(/C=C/c2nc3ccc([N+](=O)[O-])cc3s2)ccc1OCC(=O)O,18.5% (inactive),
O=C(O)C1Nc2c(O)cccc2C2C=CCC12 (stereo not drawn),,3.55 µM (active)
O=C(O)c1cc(O)c2c(c1)[C@H]([C@H]1c3cc(C(=O)O)cc(O)c3C(=O)c3c(O[C@@H]4OC(CO)C(O)C(O)C4O)cccc31)c1cccc(O[C@@H]3OC(CO)C(O)C(O)C3O)c1C2=O (stereo partly drawn),,2.51 µM (active)
O=C1CC(N2CCN(S(=O)(=O)c3ccccc3)CC2)C(=O)N1c1ccccc1 (stereo not drawn),3.16% (inactive),
CCCCC(=O)Nc1ccc(NC(=S)NC(=O)c2ccco2)cc1OC,-1.9% (inactive),
CC(C)c1nc2oc3c(N(C)CCO)ncnc3c2c2c1CCC2,-6.9% (inactive),
Cn1nc(-c2ccccc2)cc1NS(=O)(=O)c1ccccc1,14.9% (inactive),
C/C(=N\O)C1CC(CC(=O)O)C1(C)C (stereo not drawn),5.63% (inactive),
CC1CCC2(CC1)NC(=S)N(C(C)(C)C)N2 (stereo not drawn),-0.587% (inactive),
COc1cc(/C=N/n2nnnc2N)cc(OC)c1OC,6.57% (inactive),
NCCc1ccc(O)c(O)c1,-0.396% [at 82.4 µM] (inactive),
CC(=O)CCn1cc([N+](=O)[O-])nc1C,-5.17% (inactive),
Cc1nc2c(c(=O)c3ccccc3n2C)c(=O)n1-c1ccccc1,1.95% (inactive),
Nc1c(Cl)ncnc1NCC(O)CO (stereo not drawn),-0.893% (inactive),
COc1cc(/C=N\NC(=O)CNC(=O)C(c2ccccc2)c2ccccc2)ccc1O,11.9% (inactive),
CC(C)(C)c1ccc(C(=O)Nc2ccc(S(N)(=O)=O)cc2)cc1,-14.1% (inactive),
COc1cccc(/C=N/NC(=O)c2cnccn2)c1OC,12.2% (inactive),
O=C(N/N=C/C(Br)=C/c1ccccc1)C(O)c1ccccc1 (stereo not drawn),8.96% (inactive),
Cn1ncc2c(c(SCc3ccc(Cl)cc3Cl)nn2C)c1=O,16.1% (inactive),
O=C(/C=C/c1ccc(O)c(O)c1)c1ccccc1O,15.8% (inactive),
CC(=O)N1N=C2c3ccccc3CCC2C1c1cccs1 (stereo not drawn),7.29% (inactive),
CC(=O)Nc1cccc(OCCCNC(=O)c2cccc3ccccc23)c1,6.23% (inactive),
O=C(NC(=S)Nc1ccccc1N1CCCC1)c1ccco1,3.85% (inactive),

SMILES,"activity change, negative = inhibition",Potency
Cc1cc(Cl)c2cc3ccccc3cc2n1,-4.05% (inactive),
O=C(O)C1Nc2c(O)cc(Cl)c([N+](=O)[O-])c2C2C=CCC12 (stereo not drawn),-29.8% (inactive),
O=[N+]([O-])c1cccnc1Oc1ccc(F)cc1,22.6% (inactive),
COc1ccc(C(=O)Nc2cccnc2Sc2ccc(Cl)cc2)cc1,-4.01% (inactive),
COc1ccc(/C=N/NC(=O)c2ccc(Br)cc2)cc1CN1CCOCC1,15.4% (inactive),
CC(C)(C)OC(=O)N1CCCN(C(=O)Nc2cccc(Cl)c2)CC1,-9.47% (inactive),
Cc1n[nH]c(C)c1CCC(=O)N/N=C/c1cccs1,15.4% (inactive),
O=C(O)c1ccccc1C(=O)Nc1ccc(-n2ccc(C(F)(F)F)n2)cc1,-6.89% (inactive),
Cc1nn(-c2ccccc2)nc1C(=O)NNC(=O)c1cccc2ccccc12,22.3% (inactive),
COc1ccc(C2Sc3ccccc3N(CCN(C)C)C(=O)C2OC(C)=O)cc1 (stereo not drawn),-5.56% (inactive),
Cc1cccc(C)c1NC(=S)N1CCOCC1,3.77% (inactive),
Cc1ccccc1NC(=S)Nc1ccccn1,-11.9% (inactive),
COc1ccc(/C=C/C(=O)Oc2cc(O)cc(O)c2)cc1,3.35% (inactive),
Fc1ccc(C(CCNCc2cccs2)c2ccco2)cc1 (stereo not drawn),10.9% (inactive),
CN(C(=O)C(Cl)Cl)C1CC2C=CC1C2 (stereo not drawn),8.58% (inactive),
COc1ccc(NC(=O)Nc2nc3ccccc3s2)cc1,-7.1% (inactive),
COc1cc(NCc2ccccc2O)c2ncccc2c1,9.87% (inactive),
CCCCCNc1nc2sc3c(c2c(=O)n1-c1cccc(Cl)c1)CCN(C)C3,10.2% (inactive),
CN(C)c1nc(-c2ccccn2)nnc1-c1ccccc1,,22.4 µM (active)
CCSc1cc(Cl)nc(N)n1,17.2% (inactive),
CCN1C/C(=C/c2cccs2)c2nc3ccccc3c(C(=O)O)c2C1,30.8% (inactive),
COc1cccc(/C=N/n2nnnc2N)c1,8.92% (inactive),
CCOC(=O)c1cnc2c(F)ccc(F)c2c1Sc1ccccc1,8.39% (inactive),

# Source: PubChem BioAssay AID504375 (National Center for Advancing Translational Sciences (NCATS), 2011)
